Assay [1] has as its system P. falciparum NF54-pfs16-GFP early (I-III) stage gametocytes. The experiment in a line: relative % inhibition of viable gametocyte number; higher = more gametocytocidal. Particulars: stage: early (I-III) gametocyte, incubation 72 h. The method, boiled down:
(§1)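 Early-stage (I/IIa, day 2) or late-stage (day 8) NF54 pfs16-GFP gametocytes were isolated by magnet and plated in 384-well poly-D-lysine imaging plates at 10% parasitaemia and 0.1% haematocrit, with compound in duplicate at 5 or 0.5 µM. After 72 h at 37°C under 5% CO2 and 5% O2, MitoTracker Red was added overnight. Confocal imaging scored elongated GFP objects whose MitoTracker signal passed a cut-off as viable gametocytes. Relative inhibition was normalised against vehicle and positive-control wells on the same plate.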

Assay [2] concerns P. falciparum NF54-pfs16-GFP late (IV-V) stage gametocytes. The assay is described as above. The settings on record: stage: late (IV-V) gametocyte, incubation 72 h. A digest of the protocol: as §1

For 13 compounds, relative % inhibition results are on record in the supplement of paper PMC3842684.

For the compound `COc1ccccc1C(=O)ON=C(N)Cc1cccc2ccccc12`, the relative % inhibition in assay [1] (0.5 µM) turned out to be 13.9%; in assay [1] (5 µM), 78%; in assay [2] (0.5 µM), 5.05%; in assay [2] (5 µM), 92.5%.
As for `CC(NCc1ccccc1)c1cc(Cl)ccc1O` (configuration not stated), the relative % inhibition came to 15.7% in assay [1] (0.5 µM), 89.5% in assay [1] (5 µM), 15.3% in assay [2] (0.5 µM) and 53.3% in assay [2] (5 µM).
Turning to `COc1ccc(Nc2cc(C)nc(NCc3ccccc3)n2)cc1`, the relative % inhibition in assay [1] (0.5 µM) is -3.8%; in assay [1] (5 µM), 26.6%; in assay [2] (0.5 µM), -3.1%; in assay [2] (5 µM), 36%.
As to `COc1cc(OC)c(N(C)C(=O)c2cc3c(s2)-c2ccccc2S(=O)(=O)C3)cc1Cl`, the relative % inhibition in assay [1] (0.5 µM) stood at 52.2%; in assay [1] (5 µM), 93.9%; in assay [2] (0.5 µM), 28.5%; in assay [2] (5 µM), 44.6%.
Regarding `CCn1nc(-c2ccc(C(=O)OC)cc2)nc2c(=O)n(C)c(=O)nc1-2`, the relative % inhibition in assay [1] (0.5 µM) was 18.4%; in assay [1] (5 µM), 36.1%; in assay [2] (0.5 µM), 68%; in assay [2] (5 µM), 76.7%.
Take `CN1CCN(c2nc(Nc3ccc(O)cc3)nc3ccccc23)CC1`: the relative % inhibition in assay [1] (0.5 µM) was -17.7%; in assay [1] (5 µM), -9.15%; in assay [2] (0.5 µM), -10.7%; in assay [2] (5 µM), -15.5%.
For `OC(Cn1nnc2ccccc21)Cn1c2ccc(Br)cc2c2cc(Br)ccc21` (configuration not stated) the same measures were 5.28%, 83.6%, 18.2% and 43.4%.
Taken in the same sequence, the figures for `COc1ccc(C=C2SC(=N)N(c3ccccc3OC)C2=O)cc1` were 11%, 63.6%, 0% and 67.5%.
Taken in the same sequence, the figures for `O=C(NC1CCN(Cc2ccccc2)CC1)c1cc(-c2ccncc2)nc2ccc(Cl)cc12` were 17.7%, 64.3%, -28.1% and -1.38%.
As to `CCCc1c(C)nc2ccc(Br)cc2c1O`, the relative % inhibition in assay [1] (0.5 µM) was 4.64%; in assay [1] (5 µM) it was -4.44%; in assay [2] (0.5 µM), 25.1%; in assay [2] (5 µM), 59.8%.
For `Nc1ccn(C2O[C@H](CO)[C@@H](O)[C@H]2O)c(=O)n1` (some centres not stated) the same measures were -12.7%, 9.7%, 8.91% and -10.9%.
As to `CC(C)(C)C(=O)Nc1ccc(C(=O)Nc2cccc(-c3nc4ccccc4[nH]3)c2)cc1`, the relative % inhibition in assay [1] (0.5 µM) stood at 7.02%; in assay [1] (5 µM), 15.3%; in assay [2] (0.5 µM), 3.45%; in assay [2] (5 µM) it was 17.3%.
Taken in the same sequence, the figures for `COc1ccc2c(c1)C1(Nc3ccccc3-c3nc4ccccc4n31)C(=O)N2` (configuration not stated) were 55.7%, 84.8%, 37.6% and 63.5%.
